The supplement of paper PMC11417369
± gives the standard deviation of the averaged measurements. In all, about 25,000 sequences were measured (“ln(normalized median fluorescence intensity)”: median about 8.6, highest 2% from about 10 on). This is one part of a sample in which the highest values are shown more often than they occur.

Tested on: PfAP2-EXP AP2 domain (GST-tagged)
Test: gcPBM binding intensity (ln(normalized median fluorescence intensity)); higher = stronger DNA binding
How it was run: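 Binding of GST-tagged P. falciparum DNA-binding domains, expressed in E. coli and used at about 25 μg on average, was carried out for 1 h in 1× PBS containing 1% milk, 0.2 mg/ml BSA, 0.5% salmon testes DNA and 0.03% Triton X-100. The target was an Agilent 4 × 180k array of primer-extended double-stranded 36-bp intergenic genomic probes plus negative controls, read with Alexa488 anti-GST antibody at 488 nm. Binding intensity is the highest Masliner-normalised natural-log median intensity across replicate spots of either probe orientation.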

| Sequence | gcPBM binding intensity (ln) |
| --- | --- |
| ATATTTTGTTATGAAACACACACATATATATATATA [CACACA_site9216] | 10.1 ± 0.16 |
| ACCATACATACATACACACACACACGCATATTTATA [CACACA_site7386] | 9.05 ± 0.6 |
| AAGTAATACAACACGCACATATATATATATATATAT [GTGCAC_negctrl_site89] | 10.3 ± 0.3 |
| AAAATATATAAACGCACATATATTTATGTATATATA [CACACA_negctrl_site163] | 8.64 ± 0.49 |
| TATTATTTTTCATATGCATGCAAAAATAAAAAAATA [TGCATGCA_site350] | 9.63 ± 0.35 |
| ATATATATTATAAAATGTACAAATGTTATATAAAAT [XGTACX_site4750] | 8.85 ± 0.45 |
| ATATATATATATATATGTACATATTTTATTTAATTT [XGTACX_site1807] | 10.2 ± 0.28 |
| TATTTTTAAATATAAAGTACTTATATTAACTACGAA [XGTACX_site1524] | 8.27 ± 0.29 |
| TTATAAATGTAACGATGTACTTTTAAAAGTTTCCTT [XGTACX_site109] | 8.36 ± 0.38 |
| TTTTTTTTTTTTTTTATAGTACATTACCAAAAAAAA [CACACA_negctrl_site1197] | 8.27 ± 0.39 |
| GGAAAAACCATTCGCACACACACATAATATATAATA [CACACA_site1424] | 8.66 ± 0.47 |
| ATAAAAAATATCACATAAAATAAAAAAAGAAAGGAT [XGTACX_negctrl_site294] | 9.06 ± 0.52 |
| TATTGTTATGTCGTTATTAACTTTCTTTAATTAATT [CACACA_negctrl_site174] | 8.95 ± 0.29 |
| TTACGATCATCAATATGTACATATATATATATATAT [XGTACX_site4301] | 10.2 ± 0.3 |
| ATATATATATATATATGTACATATTGTATCTTATAC [XGTACX_site5466] | 10.2 ± 0.4 |
| TTTTTTTTTTTTAATACACACATATTTATATTTATT [CACACA_site7802] | 8.44 ± 0.3 |
| AATAAATAAATAAGTACACACATATATATATATATA [CACACA_site284] | 10.2 ± 0.6 |
| TATATATATATGTGCACACATAATAAAAAAAAAAAT [CACACA_site3831] | 9.9 ± 0.11 |
| CAACAAAAGTTATTTACACACAAAAGGCAAGGAAAT [CACACA_site7013] | 8.94 ± 0.47 |

| Sequence | gcPBM binding intensity (ln) |
| --- | --- |
| AATGGGTAAACATACACACACACATATATATATATA [CACACA_site1991] | 10.1 ± 0.33 |
| ATATAAAAATTAAAATGTACATATCTTATTATAATA [XGTACX_site983] | 8.32 ± 0.34 |
| ATAAGATGATGGAACTGTAATATATATATATATATA [CACACA_negctrl_site839] | 10 ± 0.5 |
| CACCCACACCAACACACACACATATATATATATATA [CACACA_site362] | 10.4 ± 0.2 |
| TTATTCTTTAACTAAAATTATATATATATATTATAC [CACACA_negctrl_site1597] | 8.38 ± 0.34 |
| ATATTCATATATTTACGTACATACATTTATATATTT [XGTACX_site7644] | 8.85 ± 0.37 |
| GTACAAAAAAAAATAAAATACATATATATATATATA [GTGCAC_negctrl_site364] | 10.1 ± 0.41 |
| CAAACAATTAAACAAACACACATATACAAGTATATA [CACACA_site8639] | 8.38 ± 0.36 |
| TAACATATTTTTAATACACACTTAAAAAAGTACTTA [CACACA_site4875] | 8.31 ± 0.34 |
| TATTATATGTATTGCACACCTTCAACAACTACTTCT [CACACA_site655] | 9.03 ± 0.14 |
| TTTTTTATTCCATAATATAATATGTTTTGAAATTTG [GTGCAC_negctrl_site440] | 8.27 ± 0.33 |
| TTTTTATATTCCCCCAGTACATATATAATAGTAGTA [XGTACX_site7927] | 10 ± 0.3 |
| AATAAATATAAATACACACCCATATAAATATAAATA [CACACA_site7264] | 8.64 ± 0.51 |
| AGGCACTTATAATAATGTACATAAATAAAAAGAAAA [XGTACX_site6037] | 8.81 ± 0.35 |
| TATACCTATAGACACACACACATAAATAGATATATA [CACACA_site6748] | 8.83 ± 0.51 |
| AATATATACATATATTGTACATATAGTTTCTTGCAT [XGTACX_site7871] | 8.61 ± 0.33 |
| TATAAAATACTGTATCGATGGGGGAGGGCGCAGGGG [TGCATGCA_negctrl_site250] | 10.3 ± 0.11 |
| TTAAAACCAAAACACAGTACATATATATATATATAT [XGTACX_site5668] | 10.3 ± 0.23 |
| ATATATATATATATATGTACATATTTTAATAATTAA [XGTACX_site8549] | 10.2 ± 0.23 |

| Sequence | gcPBM binding intensity (ln) |
| --- | --- |
| TTTAAGCAAAAACACACACACATATATATATATATA [CACACA_site349] | 10.1 ± 0.41 |
| TATATATAAACATAATGTACATATAATAAGTAATAT [XGTACX_site497] | 8.89 ± 0.45 |
| TATTTATATTTATATACACACATACATATTTATATT [CACACA_site6535] | 8.41 ± 0.33 |
| ATATTGAAATGTTAATAGAAATATATGGTTAAATTG [XGTACX_negctrl_site212] | 8.34 ± 0.34 |
| ATTTTTAATCATTTACAACCTAGTGATTATACAAAT [CACACA_negctrl_site1089] | 8.51 ± 0.35 |
| AGGATATATAAGTATACACACATATTTATATTTATA [CACACA_site6239] | 8.23 ± 0.42 |
| AATATATTTTTTCACTGTACTTTTATTATATATACA [XGTACX_site8312] | 8.97 ± 0.36 |
| AAATAAAATAAAATAAAATAAAATAAAATAAAATAA [XGTACX_negctrl_site142] | 8.49 ± 0.28 |
| TTGGCATACAGACACACACACACACCCCCACATATA [CACACA_site590] | 9.43 ± 0.61 |
| TCATACATGTATATGTGTACATATAATGTATATTCC [XGTACX_site6082] | 8.3 ± 0.3 |
| CCCGTAAATTATGAGTGTACGTTATTTTTTAAAATG [XGTACX_site3946] | 8.81 ± 0.49 |
| CATGTGCATATTAAATGTACATATATACATATATAC [XGTACX_site857] | 8.835 ± 0.064 |
| ATGTAGATATATATCTGTACGTATATGTAAATATTA [XGTACX_site1516] | 8.72 ± 0.35 |
| AAAAAAAAGGAAAATAAAAATAAAAAAAAATAATAA [XGTACX_negctrl_site601] | 8.53 ± 0.52 |
| TACACAAATATATATATATATATATATATATATATA [XGTACX_negctrl_site305] | 10.2 ± 0.14 |
| TGTTTATGTATCAATTGTACAAAAAAAAAAAAAAAA [XGTACX_site1590] | 8.26 ± 0.46 |
| AAATTAAAATATATATGTACATATATATATATATAT [XGTACX_site7844] | 10 ± 0.42 |
| AATACATACATACATACATGCATATATATATATATA [TGCATGCA_site462] | 10.2 ± 0.14 |
